Measured values as given in PubChem BioAssay AID651616 (The Scripps Research Institute Molecular Screening Center, 2012).
Hit rate of the full screen: of about 5,600 compounds, about 4,400 (79%) were called active. Rule as the data show it: active = inhibition above about 27%; inactive = the rest. So high a share suggests a set chosen from earlier hits. Not all results are given here.

What follows are compounds tested against Fructose-bisphosphate aldolase (Mycobacterium tuberculosis (strain ATCC 25618 / H37Rv)) (UniProt P9WQA3) (assay: M. tuberculosis aldolase blockers, biochemical, fluorescence, strain H37Rv, confirmation (AID 651616;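 also: 0% = vehicle wells and 100% = reference inhibitor wells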)). Settings: purified M. tuberculosis FBA, fluorescence read-out, at 1 µM, active compounds read high.
Fructose-bisphosphate aldolase (Mycobacterium tuberculosis (strain ATCC 25618 / H37Rv)), sequence (P9WQA3 whole entry, looked up): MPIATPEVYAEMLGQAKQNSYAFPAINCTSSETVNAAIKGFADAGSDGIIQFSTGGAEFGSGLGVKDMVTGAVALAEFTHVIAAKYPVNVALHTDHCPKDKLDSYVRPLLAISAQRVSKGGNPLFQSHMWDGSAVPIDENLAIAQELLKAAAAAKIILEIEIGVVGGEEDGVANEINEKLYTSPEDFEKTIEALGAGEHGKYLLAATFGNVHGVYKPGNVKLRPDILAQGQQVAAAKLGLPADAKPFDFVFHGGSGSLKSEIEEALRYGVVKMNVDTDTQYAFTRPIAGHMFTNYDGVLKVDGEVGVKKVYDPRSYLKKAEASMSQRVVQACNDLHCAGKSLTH
For `CC(Nc1nc(N2CCOCC2)nc2ccccc12)c1ccccc1` (configuration not stated), the inhibition was 56.5% (active).
In the case of `CN(C)CCCn1c(N)c(C#N)c2nc(C#N)c(C#N)nc21`, the inhibition is reported as 85.4% (active).
`Cc1cc(C)c2c(NC(=O)C3CC3)nn(C)c2n1` was tested, and the inhibition was 87.2% (active).
With `CCN1CCc2c(C#N)c(NCc3ccccc3)nc(NCCO)c2C1` the inhibition was 175% (active).
`CC(C)(C)C(=O)Nc1cccc(-c2ccc[nH]2)n1` was tested, and the inhibition was 76.9% (active).
With `CN1c2ccc(C=O)c3c(C=O)ccc(c23)N(C)C1(C)C` the inhibition was 21.7% (inactive).
With `Cc1ccc(S(=O)(=O)N2CCN(C(=O)CSc3cc(C)ccc3C)CC2)c(C)c1` the inhibition was 164% (active).
With `Cc1nn(C)c(Oc2ccccc2)c1CCNS(=O)(=O)c1ccc(F)cc1` the inhibition was 157% (active).
In the case of `CC(C)n1ncc2c(C(=O)NCc3ccccc3CN(C)C)cc(C3CC3)nc21`, the inhibition is reported as 144% (active).
`COCCCNC(=S)NCCNc1nc2cc(C)c(C)cc2cc1C#N` was tested, and the inhibition was 91.5% (active).
With `CCCn1c(=O)c(-c2ccccc2)c(O)c2ccccc21` the inhibition was 94.4% (active).
`CC(C)(C)Nc1c(-c2cccs2)nc2ccccn12` was tested, and the inhibition was 146% (active).
For `Cc1cc(OCc2cc(C(=O)O)oc2C)c2c3c(c(=O)oc2c1)CCCC3`, the inhibition was 151% (active).
For `O=C(Nc1ccc2nccnc2c1)c1ccco1`, the inhibition was 692% [above what the read-out allows, likely interference] (active).
`CCOC(=O)c1cc2cc(C)ccc2[nH]1` was tested, and the inhibition was 50.4% (active).
`COCc1cc(=O)n2[nH]c(C)c(-c3ccccc3)c2n1` was tested, and the inhibition was 50.6% (active).
With `COc1ccccc1C(=O)Nc1ccc(OCC(=O)N2CCCCC2)cc1` the inhibition was 183% (active).
For `c1ccc2c(NC3C4CC5CC(C4)CC3C5)nc(N3CCOCC3)nc2c1` (configuration not stated), the inhibition was 134% (active).
With `COc1ccc2sc(-c3ccc(N(C)C)cc3)c(-c3ccc4cc[nH]c4c3)c2c1` the inhibition was 59.8% (active).
For `CN1C(=O)c2ccc(NC(=O)C3CCCCC3)cc2C1=O`, the inhibition was 2.86% (inactive).
In the case of `COc1ccc(-c2ccc(C(=O)NC(C)C)c3occc23)c(C)c1`, the inhibition is reported as 112% (active).
With `CCNC(=S)Nc1ccc2c(c1)c(=O)n(C)n2Cc1ccc(Cl)cc1` the inhibition was 3.5% (inactive).
In the case of `Cn1c(-c2ccco2)nc2cc3ccccc3cc21`, the inhibition is reported as 46.4% (active).
In the case of `O=C(Nc1ncc2c(n1)-c1ccccc1OC2)c1ccc(Cl)cc1`, the inhibition is reported as 93.8% (active).
With `COCc1cc(=O)oc2cc(NS(=O)(=O)c3ccc(C)cc3)ccc12` the inhibition was 62.7% (active).
With `COc1ccc(CNC(=O)c2c[nH]c3c(OC)cc(OC)cc3c2=O)cc1` the inhibition was -2.04% (inactive).
In the case of `CCCC1OC23CCCCC2C(C#N)(C#N)C1(C#N)C(=N)O3` (configuration not stated), the inhibition is reported as -0.85% (inactive).
With `CC(C)CN1CCNC(=O)C1CC(=O)N(C)CC1CCOCC1` (configuration not stated) the inhibition was 138% (active).
`COc1ccccc1-c1oc2ccccc2c1C#CCCCCO` was tested, and the inhibition was 170% (active).
For `CC(=O)N1CCN(C(=O)c2cc(-c3ccc(Cl)s3)nc3ccccc23)CC1`, the inhibition was 12.6% (inactive).
`O=C(O)c1cccnc1Sc1ncnc2sc3c(c12)CCC3` was tested, and the inhibition was 59.7% (active).
`CCOC(=O)Cc1c(C)nc2c(C#N)c(C)nn2c1C` was tested, and the inhibition was 63.7% (active).
With `COCCCn1c(CCC(=O)O)ccc1-c1ccc(F)cc1` the inhibition was 46% (active).
`c1cc(-c2ccc3[nH]ccc3c2)n2ccnc2c1` was tested, and the inhibition was 79.6% (active).
For `CC1(C(=O)NCc2ccc(F)c(F)c2)Cc2c(-c3ccc4c(c3)OCO4)ccnc2O1` (configuration not stated), the inhibition was 155% (active).
`Fc1ccc(COc2cccc(-c3n[nH]c(=S)o3)c2)cc1` was tested, and the inhibition was 169% (active).
`Cc1ccc(NC(=O)CN(C)C(=O)COC(=O)c2nccnc2N)cc1` was tested, and the inhibition was 4.29% (inactive).
For `Cc1ccc(S(=O)(=O)N2C[C@@H](C)[C@]3(C2)[C@H](O)[C@H](OC(=O)NCc2ccccc2)C[C@H]2C(=O)N(c4ccccc4)C(=O)[C@H]23)cc1`, the inhibition was 9.3% (inactive).
In the case of `COc1ccc2c(c1OC)C(=O)N(c1ncn[nH]1)C2`, the inhibition is reported as 85.2% (active).
For `CCOc1c2ccc(C(=O)NCc3ccc(OC(F)(F)F)cc3)cc2nn1C`, the inhibition was 106% (active).
With `CC1(C)CC(=O)c2cc(OCC(=O)NCC3CCCO3)ccc2O1` (configuration not stated) the inhibition was -1.83% (inactive).
With `CCOC(=O)N1CCC(NC(=O)c2cnn3ccccc23)CC1` the inhibition was 42.5% (active).
`COCc1cc(=O)[nH]c2cc(NC(=O)C(F)(F)F)c(C)cc12` was tested, and the inhibition was 73% (active).
With `CCCn1nc2cc(C(=O)NCc3ccccc3)ccc2c1OCC` the inhibition was -3.79% (inactive).
In the case of `Cc1cc(=O)n2[nH]c(-c3cccc(Cl)c3)cc2n1`, the inhibition is reported as 107% (active).
In the case of `Cc1cccc(NC(=O)c2sc3nc(N4CCOCC4)c4c(c3c2N)CCCC4)c1`, the inhibition is reported as 108% (active).
For `Cc1nc2c(-c3ccccc3)c(C)[nH]n2c(=O)c1Cl`, the inhibition was 105% (active).
For `CCCc1cc(=O)n2[nH]c(C)c(-c3ccc(Cl)cc3)c2n1`, the inhibition was 123% (active).
For `O=C(NCCc1ccccc1)c1ccc2c(c1)N(Cc1ccccc1)CCS2`, the inhibition was 42.5% (active).
`CCOc1ccccc1C1CC(c2ccccc2)Nc2nc(N)nn21` (configuration not stated) was tested, and the inhibition was 185% (active).
For `N#Cc1c(N2CCCCC2)nc(N)c2c(N)nc(SCC(=O)O)cc12`, the inhibition was 11.2% (inactive).
In the case of `COc1ccc(-n2cc(CNC3CCOCC3)c(-c3cccc(F)c3)n2)cc1`, the inhibition is reported as 18.8% (inactive).
`Cc1noc(C)c1COc1ccc2ccc(=O)oc2c1` was tested, and the inhibition was 55.1% (active).
In the case of `CN1CCN(CCCNC(=O)c2ccc(/C=C3\Oc4ccccc4N(Cc4ccc(Cl)cc4)C3=O)cc2)CC1`, the inhibition is reported as -4.52% (inactive).
For `CCSc1nnc(-c2cc3c(s2)-c2ccccc2CC3)o1`, the inhibition was 76.8% (active).
In the case of `Cc1coc2c1c(C)cc1oc(=O)c(CC(=O)NCC(=O)N[C@H](C(=O)O)C(C)C)c(C)c12`, the inhibition is reported as 52.1% (active).
With `COc1ccccc1NC(=O)COc1ccc(C(=O)OCC(=O)N(C(C)C)C(C)C)cc1OC` the inhibition was 0.36% (inactive).
In the case of `COc1cccc2sc3cc(NCC[C@@H]4CCCN4C)ccc3c(=O)c12`, the inhibition is reported as 77.9% (active).
In the case of `CCN(CC)c1ccc2cc(C(=O)O)c(=O)oc2c1`, the inhibition is reported as 22.1% (inactive).
`C=CCn1cc(-c2cccc(C(F)(F)F)c2)cc(C#N)c1=O` was tested, and the inhibition was 0.59% (inactive).
In the case of `CCOc1c2ccc(C(=O)NCc3ccc4c(c3)OCO4)cc2nn1C`, the inhibition is reported as 107% (active).
For `Cc1c(CCC(=O)O)c(=O)oc2cc(OCc3ccc(Br)cc3)ccc12`, the inhibition was 4.1% (inactive).
